Results as given in the supplement of paper PMC10981050.
“And” between values parts separate entries of the source, which are not always exact repeats. Identical values can stand only once.

Assays:
Assay in all cases: cell viability relative to vehicle control; higher = less cytotoxic
Settings in all cases: 10 µM
K562 = system: K562
Procedure, shortened: (§1)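 Screening covered the Selleck bioactive, kinase and epigenetic probe libraries, less identity-inconsistent compounds, on CRISPR-edited mutant clones and isogenic wild-type clones of four leukaemia lines. Cells, at 2000 per well in 50 µL medium, received a single 10 µM acoustically dispensed dose. After 48 h the supernatant was removed and CellTiter-Glo luminescence was read. Viability was analysed in Genedata Screener as percent of the on-plate vehicle control.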

MARIMO = system: MARIMO
Procedure, shortened: as §1

MOLM14 = system: MOLM14
Procedure, shortened: as §1

OCI-AML2 = system: OCI-AML2
Procedure, shortened: as §1

Row | SMILES | cell viability (K562; SRSF2 genotype: SRSF2 P95H/wt) | cell viability (K562; SRSF2 genotype: SRSF2 wt/wt) | cell viability (MARIMO; SRSF2 genotype: SRSF2 P95H/wt) | cell viability (MARIMO; SRSF2 genotype: SRSF2 wt/wt) | cell viability (MOLM14; SRSF2 genotype: SRSF2 P95H/wt) | cell viability (MOLM14; SRSF2 genotype: SRSF2 wt/wt) | cell viability (OCI-AML2; SRSF2 genotype: P95H/wt) | cell viability (OCI-AML2; SRSF2 genotype: wt/wt)
1 | COc1cc2ncnc(Nc3ccc(O)c(Br)c3)c2cc1OC | 93.8% and 101% | 96.4% | 85.4% | 84.6% | 32.4% | 24.3% | 61.8% | 63.9%
2 | CC[C@H]1OC(=O)[C@H](C)[C@@H](O[C@H]2C[C@@](C)(OC)[C@@H](O)[C@H](C)O2)[C@H](C)[C@@H](O[C@@H]2O[C@H](C)C[C@H](N(C)C)[C@H]2O)[C@](C)(O)C[C@@H](C)CN(C)[C@H](C)[C@@H](O)[C@]1(C)O [Azithromycin] | 90.3% and 86.4% | 89.5% | 83.2% | 90.4% | 92.1% | 89.4% | 75.7% | 82.3%
3 | CNC(=O)c1ccc(C)c(-n2c(C)cc(OCc3ccc(F)cc3F)c(Br)c2=O)c1 | 74% and 77.8% | 82.4% | 65.6% | 58.4% | 69.8% | 78.8% | 72.8% | 72.2%
4 | N#Cc1ccc(-c2c(-c3ncn[nH]3)sc(N3CCOCC3)c2C#N)c(F)c1 | 60.4% and 73.5% | 68.2% | 47.4% | 39% | 27.8% | 28.3% | 9.07% | 24%
5 | CC(C)=CCC[C@@](C)(O)[C@H]1CC[C@@]2(C)[C@@H]1[C@H](O)C[C@@H]1[C@@]3(C)CC[C@H](O)C(C)(C)C3CC[C@]12C (stereo partly drawn) [(20R)-Protopanaxdiol] | 109% and 101% | 96% | 103% | 105% | 106% | 102% | 103% | 101%
6 | CC(C)(O)CNc1nc(Nc2ccnc(C(F)(F)F)c2)nc(-c2cccc(C(F)(F)F)n2)n1 [AG-221 (Enasidenib)] | 102% and 103% | 103% | 93.1% | 99.8% | 97.8% | 110% | 84.6% | 89.4%
7 | CC(C)C[C@H](NC(=O)[C@@H](NC(=O)c1cccc(-c2ccccc2)n1)[C@@H](C)O)B(O)O | 2.12% and 2.65% | 3.78% | 0.85% | 2.98% | 0.49% | 0.44% | 0.41% | 2.11%
8 | O=C1c2ccccc2-c2n[nH]c3cccc1c23 | 95% and 105% | 95.8% | 72.3% | 72% | 45% | 33.1% | 53.1% | 48.7%
9 | CCn1c(=O)c(-c2cc[nH]n2)cc2c(C)nc(N)nc21 | 54.4% and 68.5% | 65.7% | 43.5% | 35.6% | 29.2% | 26.4% | 13.8% | 20.5%
10 | Cc1[nH]c(/C=C2\C(=O)Nc3ccc(F)cc32)c(C)c1C(=O)NCCN1CCCC1 [Toceranib phosphate] | 97.4% and 103% | 94.5% | 64% | 53.4% | 5.66% | 7.09% | 11.6% | 19.6%
